Values joined by “and” are separate entries in the source; they are usually repeats but may differ in a detail not shown here. Equal entries are not always repeated. Unmarked numbers belong to inactive results. The call rests on the fitted dose curve.
Potency means the concentration at half of the fitted maximal effect.

The assay deals with Glucocorticoid receptor (Homo sapiens) (UniProt P04150). The experiment in a line: GR-EFC Redistribution (AID 451). The settings on record: CHO-K1 GR-EFC translocation, beta-gal luminescence, 2 h. In a few lines: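 Translocation of GR-ED fusion to nuclear EA restores b-gal, read by luminescence after 1 h room-temperature detection. Engineered CHO-K1 biosensor cells, 1,000/well, exposed 2 h at 37 C to titrations up to 46 uM final.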
Chain of Glucocorticoid receptor (Homo sapiens) (P04150 whole entry, looked up, the tested form may be a part): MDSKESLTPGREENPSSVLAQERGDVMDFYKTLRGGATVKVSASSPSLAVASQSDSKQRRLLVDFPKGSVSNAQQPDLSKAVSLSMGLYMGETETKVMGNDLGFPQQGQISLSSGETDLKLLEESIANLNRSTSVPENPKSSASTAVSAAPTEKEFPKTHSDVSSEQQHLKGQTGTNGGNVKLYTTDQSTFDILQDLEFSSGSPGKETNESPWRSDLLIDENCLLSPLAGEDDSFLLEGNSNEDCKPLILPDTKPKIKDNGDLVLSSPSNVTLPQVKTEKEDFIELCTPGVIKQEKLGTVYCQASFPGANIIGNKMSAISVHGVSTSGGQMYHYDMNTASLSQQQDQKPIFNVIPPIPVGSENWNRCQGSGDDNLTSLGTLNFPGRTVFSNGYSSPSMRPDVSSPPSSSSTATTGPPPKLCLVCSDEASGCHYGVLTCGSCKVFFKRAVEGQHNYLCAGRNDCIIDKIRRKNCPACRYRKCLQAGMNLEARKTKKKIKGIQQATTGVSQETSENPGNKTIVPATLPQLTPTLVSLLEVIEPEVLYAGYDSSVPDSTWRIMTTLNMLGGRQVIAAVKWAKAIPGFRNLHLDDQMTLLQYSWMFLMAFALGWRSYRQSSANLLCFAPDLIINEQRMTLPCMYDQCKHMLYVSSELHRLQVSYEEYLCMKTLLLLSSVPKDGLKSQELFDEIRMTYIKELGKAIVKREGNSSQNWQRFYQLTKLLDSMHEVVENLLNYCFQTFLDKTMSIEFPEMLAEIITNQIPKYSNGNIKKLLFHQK
`Cc1cc(NC(=O)Nc2ccc(N(C)C)cc2)c2cc(F)cc(F)c2n1`: the Potency was greater than 46 µM.

For `CN(C)c1ccccc1CN1CCCN(Cc2ccccc2N(C)C)C1c1ccncc1`, the Potency is greater than 9.22 µM. `CCCCC(C=O)NC(=O)C(CC(C)C)NC(=O)OCc1ccccc1` (centres undefined): the Potency is greater than 46 µM. For `Cc1ccc(NC(=O)c2cccc(N(C)C)c2)cc1NC(=O)c1ccc(O)cc1` the value was greater than 46 µM; for `CC1C(=O)OC2C(O)C34C5CC(C(C)(C)C)C36C(OC(=O)C6O)OC4(C(=O)O5)C12O` (centres undefined), greater than 46 µM. In the case of `COc1nccc(-c2c(-c3ccc(F)cc3)ncn2C2CCC(O)CC2)n1` (centres undefined), the Potency is greater than 46 µM. Regarding `CCC(=C(CC)c1ccc(O)cc1)c1ccc(O)cc1`, the Potency was greater than 20.6 µM. In the case of `CCCCC[C@H](O)C=C[C@H]1[C@H](O)CC(=O)[C@H]1CCCCCCC(=O)O`, the Potency was greater than 46 µM. For `Clc1ccc(COC(Cn2ccnc2)c2ccc(Cl)cc2Cl)c(Cl)c1` (centres undefined), the Potency is greater than 20.6 µM.

Turning to `O=c1cc(-c2ccc(O)c(O)c2)oc2cc(O)cc(O)c12`, the Potency is > 20.6 µM and > 46 µM. For `COc1ccc(CCN(C)CCCOc2ccc(S(=O)(=O)c3[nH]c4ccccc4c3C(C)C)cc2)cc1OC`, the Potency was greater than 46 µM. In the case of `CN1CCN2c3ncccc3Cc3ccccc3C2C1` (centres undefined), the Potency is greater than 46 µM.

In the case of `Cc1cc2nc3c(=O)[nH]c(=O)nc-3n(CC(O)C(O)C(O)CO)c2cc1C` (centres undefined), the Potency is > 20.6 µM and > 46 µM.

As to `NC(=O)c1nnn(Cc2cc(Cl)c(C(=O)c3ccc(Cl)cc3)c(Cl)c2)c1N`, the Potency was greater than 9.22 µM. `NS(=O)(=O)c1cc(Cl)c(Cl)c(S(N)(=O)=O)c1`: the Potency was greater than 20.6 µM. With `CN(C)CCN(Cc1ccc(Cl)cc1)c1ccccn1`, the Potency was greater than 20.6 µM.

On to `C=C1c2cccc(O)c2C(O)=C2C(=O)[C@@]3(O)C(O)=C(C(N)=O)C(=O)[C@@H](N(C)C)[C@@H]3[C@@H](O)[C@H]12`, for which the Potency was greater than 20.6 µM. Turning to `O=S(=O)(O)c1ccc2cc(N=Nc3cc(S(=O)(=O)O)c4cccnc4c3O)ccc2c1`, the Potency is greater than 9.22 µM.

With `CN[C@H]1[C@@H](O[C@@H]2[C@H](O[C@@H]3[C@@H](O)[C@@H](O)[C@@H](N=C(N)N)[C@@H](O)[C@@H]3N=C(N)N)O[C@H](C)[C@@]2(O)C=O)O[C@@H](CO)[C@@H](O)[C@H]1O`, the Potency was greater than 20.6 µM.

Values taken from PubChem BioAssay (NCATS).
